An excerpt weighted towards active compounds, which were near 1.1% of everything screened.
CD11b adhes inh = inhibitors of human CD11b/CD18 binding to fibrinogen; P05107+P11215; K562 CD11b/CD18 adhesion to fibrinogen, ATPlite luminescence; Mn2+ added to activate the integrin; inhibition, % at 10 µM; 93,000 tested, 0.54% active;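 active = primary inhibition of 50% or more at 10 µM, then 40% or more on retest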
Target sequence (P05107 whole entry, looked up, other chains not shown): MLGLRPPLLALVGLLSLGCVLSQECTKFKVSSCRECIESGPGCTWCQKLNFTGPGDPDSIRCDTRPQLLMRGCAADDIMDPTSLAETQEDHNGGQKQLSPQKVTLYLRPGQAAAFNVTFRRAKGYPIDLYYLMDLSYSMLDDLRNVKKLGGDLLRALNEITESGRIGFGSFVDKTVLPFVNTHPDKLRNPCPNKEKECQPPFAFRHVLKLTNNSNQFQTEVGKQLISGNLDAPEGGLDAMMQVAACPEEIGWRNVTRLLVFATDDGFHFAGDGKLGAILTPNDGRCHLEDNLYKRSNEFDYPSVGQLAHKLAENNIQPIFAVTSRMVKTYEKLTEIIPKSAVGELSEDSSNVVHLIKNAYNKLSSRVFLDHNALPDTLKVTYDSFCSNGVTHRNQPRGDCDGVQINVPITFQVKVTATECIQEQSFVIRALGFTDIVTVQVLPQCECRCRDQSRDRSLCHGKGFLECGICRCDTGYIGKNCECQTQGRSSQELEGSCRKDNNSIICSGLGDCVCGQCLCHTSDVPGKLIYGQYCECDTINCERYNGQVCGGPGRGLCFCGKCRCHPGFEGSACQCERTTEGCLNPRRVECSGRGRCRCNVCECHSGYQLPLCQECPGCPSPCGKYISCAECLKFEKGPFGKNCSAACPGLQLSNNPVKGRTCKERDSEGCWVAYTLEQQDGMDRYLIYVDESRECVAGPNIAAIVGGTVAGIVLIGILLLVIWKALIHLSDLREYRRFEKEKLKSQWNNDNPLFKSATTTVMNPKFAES
CD11b adhes enh = increases human CD11b/CD18 adhesion to fibrinogen. P05107+P11215. K562 CD11b/CD18 adhesion to fibrinogen, ATPlite luminescence. activation, % at 10 µM. 93,000 tested, 0.07% active. AID 1499;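 active = 10 µM primary screen giving 50% or more activity, confirmed by 40% or more on retest at that dose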
PLK1 inh = inhibitors of human PLK1 kinase | 97,000 tested, 0.53% active | inhibition, % at 10 µM | recombinant PLK1 kinase, TR-FRET peptide phosphorylation | AID 619;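 active = inhibition of 50% or more in the single-concentration screen; inactive = inhibition below 50%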
Candida biofilm = kills Candida albicans biofilms. C. albicans biofilm + clotrimazole, Alamar Blue. 85,000 tested, 0.14% active. inhibition, % at 6 µM;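 active = inhibition above 20%; inactive = inhibition below 20%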;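 note: preformed 24 hr biofilms exposed to compound for 48 hr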
Plk1 PBD FP = Plk1 (human) PBD binding inhibition. Plk1 PBD phosphopeptide binding, fluorescence polarization. inhibition, %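 (tested at about 20 µM)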. 97,000 tested, 0.13% active. AID 693; in the data active = inhibition above about 34%, passing the limit was not always enough
Hits are given with their value; . = inactive; / = no result given.

SMILES	CD11b adhes inh	CD11b adhes enh	PLK1 inh	Candida biofilm	Plk1 PBD FP
CC1=NNC(=O)C1CCC(=O)N/N=C/C(Br)=C/c1ccccc1 (stereo not given)	.	.	/	/	/
COc1cc(CNCc2ccncc2)cc(Br)c1OCc1ccccc1F	62	.	.	/	.
CN(C)CCCNc1ncnc2c1cnn2-c1ccccc1	.	.	67	.	.
CCCn1c(C)nc2c(c1=O)c1nc3ccccc3nc1n2CCC1=CCCCC1	.	62.5	.	.	.
CCOc1ccc(-c2nc(C#N)c(N3CCCCCC3)o2)cc1	.	.	.	21.0	.
CCOc1cc(/C=C2\C(=O)N(c3ccc(C(N)=O)cc3)N=C2C)ccc1OC(=O)c1cccs1	.	81	.	/	.
O=c1c(C(c2ccccc2)c2c(O)sc3ccccc3c2=O)c(O)sc2ccccc12	92	.	.	.	.
COc1ccc(N/N=C(/C#N)S(=O)(=O)c2nsc(C)c2C#N)cc1	.	.	.	.	.
CCCCOc1ccc(Cl)cc1CSc1nnc(CC)n1N	.	.	.	.	.
Cc1cc(N2CCN(S(=O)(=O)c3ccc(Cl)cc3)CC2)c2ccccc2n1	85	.	.	.	.
N#Cc1ccc(COC(=O)c2ccc(N3CCCC3)c([N+](=O)[O-])c2)cc1	.	.	/	/	/
CCOc1cc(CNCCO)cc(Br)c1OCc1ccccc1Cl	74	.	.	/	.
COc1ccc(C2C(C#N)=C(N)Oc3c2c(C)nn3-c2ccccc2)cc1Cn1nc(C)c([N+](=O)[O-])c1C (stereo not given)	.	50.9	.	.	.
Cc1ccc2nc(SCc3nc4c(cnn4-c4ccccc4)c(=O)[nH]3)[nH]c2c1	.	.	54	/	.
C=CCNC(=O)c1c2c(nc3ccccc13)-c1ccccc1CC2	.	.	.	/	.
CCOc1ccc(C2CC(c3ccc(F)cc3)n3ncnc3N2)cc1 (stereo not given)	/	/	/	.	/
CC(C)OCCCNc1ncnc2c1cnn2-c1ccccc1	/	/	.	.	.
CC1=CC(=O)C=C(C)C1=NOC(=O)c1cccc([N+](=O)[O-])c1	.	.	.	86.3	.
Cc1c(C(=O)O)nn(-c2ccccc2)c(=O)c1C#N	.	.	63	.	.
O=C(N/N=C1\CCCc2ccccc21)C(O)c1ccccc1 (stereo not given)	/	/	.	/	.
Cc1cc(-c2ccccc2)nc(N2CCC(C(=O)NCC3CCCCC3)CC2)n1	/	/	.	.	.
Cc1sc2nc(SCC(=O)NCc3ccco3)[nH]c(=O)c2c1C	.	.	/	.	/
O=C1C2C3C=CC(C3)C2C(=O)N1/N=C/c1cn(Cc2ccccc2)c2ccccc12 (stereo not given)	/	/	.	/	.
CS(=O)(=O)NCc1csc(-c2ccccc2)n1	.	.	.	.	.
C=CCn1c(NS(=O)(=O)c2ccccc2)c(S(=O)(=O)c2ccc(C)cc2)c2nc3ccccc3nc21	95.7	.	/	/	/
SMILES	CD11b adhes inh	CD11b adhes enh	PLK1 inh	Candida biofilm	Plk1 PBD FP
O=C(CCc1ccc(Oc2cc([N+](=O)[O-])cc([N+](=O)[O-])c2)cc1)N1CCCCCC1	.	.	/	/	/
Cc1ccc2cc(C#N)c(NCCNC(=O)C3CC3)nc2c1C	.	.	.	.	.
Cn1cc(C(=O)c2ccc(Cl)cc2Cl)cc1C(=O)N/N=C(\N)COc1cccc(C(F)(F)F)c1	.	.	.	.	.
CCN(CC)CCNC(=O)Cn1nc(Cc2cccnc2)c2ccccc2c1=O	.	.	62	.	.
O=C(CSc1nc2ccccc2o1)Nc1nc2ccccc2s1	.	83	.	.	.
CCOc1c(Cl)cc(CNCC(C)C)cc1OC	.	.	.	59	.
COc1ccc(C(=O)/C=C/Nc2ccc([N+](=O)[O-])cc2C)cc1OC	.	53	.	/	.
CCCCN1C(=O)NC2NC(=O)NC21 (stereo not given)	/	/	.	.	.
Nc1[nH]nc2nc(N3CCOCC3)nc(-c3ccccc3)c12	.	.	68.0	.	.
O=C(Nc1nc2cc(Cl)ccc2s1)C1CCCN(S(=O)(=O)c2cccc3cccnc23)C1 (stereo not given)	.	.	.	/	.
CC(=O)Nc1cc2nn(-c3ccccc3)nc2cc1Cl	.	.	.	/	.
COc1ccc(C2=NC(=O)/C(=C\c3cc(OC)c(OC)c(OC)c3)O2)cc1	.	.	/	/	/
O=C(CC1(O)C(=O)Nc2ccccc21)c1ccccc1 (stereo not given)	.	.	65	.	.
Fc1ccc(NC(=S)Nc2ccccc2OC(F)F)cc1Cl	101	.	/	/	/
O=C(NCCc1ccccc1)C1CCN(S(=O)(=O)c2cccnc2)CC1	.	.	.	22	.
Cn1c(=NC(=O)C2CC2)sc2cccc(F)c21	.	.	67	.	.
Cc1ccc(-c2nc(N/N=C/c3cccnc3)c3ccccc3n2)cc1	95	.	.	.	.
O=C1N/C(=N/Nc2ccccc2)S/C1=C\c1ccccc1	79.2	.	.	/	.
CCC(Oc1ccccc1)C(=O)Nc1nnc(C(F)(F)F)s1 (stereo not given)	74	.	.	.	.
CC(C)(C)C(=O)Nc1cc2nn(-c3ccccc3)nc2cc1Cl	99	.	.	.	.
Cc1cc(F)ccc1NCC(=O)Nc1ccccc1Br	.	.	/	/	/
CCCCCOc1ccc(Br)cc1CSC(=N)N	105	.	/	/	/
Cn1c(-c2ccc[nH]c2=O)nc2cc(Cl)ccc21	/	/	.	/	.
N#Cc1ccc(NC(=O)COC(=O)CSc2nnc(-c3ccc(Cl)cc3)o2)cc1	.	.	/	/	/
CCN1CCN(c2cc3c(cc2F)c(=O)c(C(=O)O)cn3C2CC2)CC1	/	/	/	24	/
SMILES	CD11b adhes inh	CD11b adhes enh	PLK1 inh	Candida biofilm	Plk1 PBD FP
CCCSc1nsc(NC(=O)C(c2ccccc2)c2ccccc2)n1	98	.	.	.	.
CCOc1ccc(-c2nc(C#N)c(N3CCN(C)CC3)o2)cc1	.	.	.	.	.
COc1ccc(/C=N/Nc2nncc3ccccc23)cc1	95	.	/	/	/
COCCNC(=O)C1=C(N)C(C(=O)Nc2ccc(C)c(S(=O)(=O)N3CCCCC3)c2)SC1=Nc1ccc(C)cc1C (stereo not given)	.	.	.	/	.
O=C(NNC(=S)Nc1cccc2ccccc12)c1cccc(Br)c1	88.6	.	.	.	.
CCOc1ccccc1OCC(=O)NN1Cc2ccccc2C1=N	.	.	.	/	.
CCOC(=O)c1nn(-c2ccccc2)c(=O)c(C#N)c1C	.	.	.	.	.
Cc1cc(SCC(=O)N(C)CC(=O)Nc2ccc(F)cc2)nc2ccccc12	.	.	/	/	/
CCOc1cc(/C=C2/C(=O)N(c3ccccc3)N=C2C)ccc1OC(=O)c1ccco1	/	/	.	/	.
COc1cc(NC(=O)CSc2ncnc3c2cnn3Cc2ccccc2)cc(OC)c1	64	.	.	.	.
Cc1cc(C(=O)NNC(=S)NC(=O)/C=C/c2ccccc2Cl)n[nH]1	65	.	.	.	.
O=C(Cn1nc(Cc2cccnc2)c2ccccc2c1=O)NCCCN1CCCC1=O	.	.	.	.	.
COc1ccc(C(=O)/C=C/Nc2ccc([N+](=O)[O-])cc2C)c(OC)c1	.	.	.	/	.
O=C1C2C3C=CC(C3)C2C(=O)N1/N=C/c1cc(Br)cc([N+](=O)[O-])c1O (stereo not given)	57	.	.	/	.
Cc1cccc(N2CCN(C(=O)c3ccncc3)CC2)c1C	.	.	.	.	.
COc1ccc(C(=O)Nc2ccc(N3CCCC3)cc2)cc1	.	.	.	80.5	.
